In one assay the test system is CAMK2B. Also on record: species or system human, MV4-11 + K-562 + COLO205 + SK-N-BE2 + OVCAR-8. The conditions noted are these: read-out: apparent Kd; compound concentrations: 100 nM and 1000 nM (sheet 'Samples'), CATDS: 0.45537516387232402; n = 1.
The next assay relates to CDC42BPG. Also on record: species or system human, MV4-11 + K-562 + COLO205 + SK-N-BE2 + OVCAR-8. The conditions noted are these: read-out: apparent Kd; compound concentrations: 100 nM and 1000 nM (sheet 'Samples'), CATDS: 0.32700083085172899; n = 1.
In another assay the test system is TGFBR2. Further details: species or system human, MV4-11 + K-562 + COLO205 + SK-N-BE2 + OVCAR-8. The conditions noted are these: read-out: apparent Kd; compound concentrations: 100 nM and 1000 nM (sheet 'Samples'), CATDS: 0.26695766684010303; n = 1.
The test system of another assay is CAMKK2. Also on record: species or system human, MV4-11 + K-562 + COLO205 + SK-N-BE2 + OVCAR-8. As to conditions: read-out: apparent Kd; compound concentrations: 100 nM and 1000 nM (sheet 'Samples'), CATDS: 3.10077731514018E-2; n = 1.
The subject of a further assay is CLK1. Also on record: species or system human, MV4-11 + K-562 + COLO205 + SK-N-BE2 + OVCAR-8. The conditions noted are these: read-out: apparent Kd; compound concentrations: 100 nM and 1000 nM (sheet 'Samples'), CATDS: 5.1220055062038403E-2; n = 1.
Another assay relates to CLK4. Further details: species or system human, MV4-11 + K-562 + COLO205 + SK-N-BE2 + OVCAR-8. As to conditions: read-out: apparent Kd; compound concentrations: 100 nM and 1000 nM (sheet 'Samples'), CATDS: 6.3001679315381406E-2; n = 1.
The subject of a further assay is CSNK1D. Further details: species or system human, MV4-11 + K-562 + COLO205 + SK-N-BE2 + OVCAR-8. The conditions noted are these: read-out: apparent Kd; compound concentrations: 100 nM and 1000 nM (sheet 'Samples'), CATDS: 3.1213203175664998E-2; n = 1.
Another assay concerns EIF2AK1. Also on record: species or system human, MV4-11 + K-562 + COLO205 + SK-N-BE2 + OVCAR-8. As to conditions: read-out: apparent Kd; compound concentrations: 100 nM and 1000 nM (sheet 'Samples'), CATDS: 3.5611911741364403E-2; n = 1.
Another assay relates to FER. Further details: species or system human, MV4-11 + K-562 + COLO205 + SK-N-BE2 + OVCAR-8. As to conditions: read-out: apparent Kd; compound concentrations: 100 nM and 1000 nM (sheet 'Samples'), CATDS: 4.34234720684002E-2; n = 1.
For the next assay, the system named is GAK. Also on record: species or system human, MV4-11 + K-562 + COLO205 + SK-N-BE2 + OVCAR-8. As to conditions: read-out: apparent Kd; compound concentrations: 100 nM and 1000 nM (sheet 'Samples'), CATDS: 0.16140378921040499; n = 1.
Another assay relates to IGF1R. Also on record: species or system human, MV4-11 + K-562 + COLO205 + SK-N-BE2 + OVCAR-8. As to conditions: read-out: apparent Kd; compound concentrations: 100 nM and 1000 nM (sheet 'Samples'), CATDS: 3.6183356665864301E-2; n = 1.
Another assay relates to INSR. Further details: species or system human, MV4-11 + K-562 + COLO205 + SK-N-BE2 + OVCAR-8. The conditions noted are these: read-out: apparent Kd; compound concentrations: 100 nM and 1000 nM (sheet 'Samples'), CATDS: 4.1283599015515197E-2; n = 1.
For a further assay, the system named is MAPK10. Also on record: species or system human, MV4-11 + K-562 + COLO205 + SK-N-BE2 + OVCAR-8. The conditions noted are these: read-out: apparent Kd; compound concentrations: 100 nM and 1000 nM (sheet 'Samples'), CATDS: 0.121038756107581; n = 1.
The next assay deals with MAPK8. Also on record: species or system human, MV4-11 + K-562 + COLO205 + SK-N-BE2 + OVCAR-8. As to conditions: read-out: apparent Kd; compound concentrations: 100 nM and 1000 nM (sheet 'Samples'), CATDS: 0.11476451358793401; n = 1.
The next assay has as its system MAPK9. Also on record: species or system human, MV4-11 + K-562 + COLO205 + SK-N-BE2 + OVCAR-8. The conditions noted are these: read-out: apparent Kd; compound concentrations: 100 nM and 1000 nM (sheet 'Samples'), CATDS: 6.9052364835720206E-2; n = 1.
A further assay has as its system NUAK1. Also on record: species or system human, MV4-11 + K-562 + COLO205 + SK-N-BE2 + OVCAR-8. The conditions noted are these: read-out: apparent Kd; compound concentrations: 100 nM and 1000 nM (sheet 'Samples'), CATDS: 3.4302390396245802E-2; n = 1.
For another assay, the system named is PRKD2. Also on record: species or system human, MV4-11 + K-562 + COLO205 + SK-N-BE2 + OVCAR-8. The conditions noted are these: read-out: apparent Kd; compound concentrations: 100 nM and 1000 nM (sheet 'Samples'), CATDS: 3.5974174305942498E-2; n = 1.
For another assay, the system named is PRKD3. Also on record: species or system human, MV4-11 + K-562 + COLO205 + SK-N-BE2 + OVCAR-8. As to conditions: read-out: apparent Kd; compound concentrations: 100 nM and 1000 nM (sheet 'Samples'), CATDS: 3.1846341330559601E-2; n = 1.
For a further assay, the system named is PTK2B. Also on record: species or system human, MV4-11 + K-562 + COLO205 + SK-N-BE2 + OVCAR-8. The conditions noted are these: read-out: apparent Kd; compound concentrations: 100 nM and 1000 nM (sheet 'Samples'), CATDS: 8.6310597132222E-2; n = 1.
The subject of another assay is PTK2. Further details: species or system human, MV4-11 + K-562 + COLO205 + SK-N-BE2 + OVCAR-8. As to conditions: read-out: apparent Kd; compound concentrations: 100 nM and 1000 nM (sheet 'Samples'), CATDS: 5.1603916843062203E-2; n = 1.
The next assay addresses Q6ZSR9 (human, UniProt Q6ZSR9). Also on record: species or system MV4-11 + K-562 + COLO205 + SK-N-BE2 + OVCAR-8. The conditions noted are these: read-out: apparent Kd; compound concentrations: 100 nM and 1000 nM (sheet 'Samples'), CATDS: 3.1507778196600798E-2; n = 1.
The test system of a further assay is RPS6KA1. Also on record: species or system human, MV4-11 + K-562 + COLO205 + SK-N-BE2 + OVCAR-8. The conditions noted are these: read-out: apparent Kd; compound concentrations: 100 nM and 1000 nM (sheet 'Samples'), CATDS: 3.19128363140119E-2; n = 1.
The next assay relates to TNK1. Also on record: species or system human, MV4-11 + K-562 + COLO205 + SK-N-BE2 + OVCAR-8. As to conditions: read-out: apparent Kd; compound concentrations: 100 nM and 1000 nM (sheet 'Samples'), CATDS: 0.144330390511521; n = 1.
The subject of another assay is TTK. Further details: species or system human, MV4-11 + K-562 + COLO205 + SK-N-BE2 + OVCAR-8. As to conditions: read-out: apparent Kd; compound concentrations: 100 nM and 1000 nM (sheet 'Samples'), CATDS: 8.7899385258393206E-2; n = 1.

Consider two compounds from PMC11062922 (Nature Chemical Biology, 2023).

Chain of Q6ZSR9 (Q6ZSR9 whole entry, looked up): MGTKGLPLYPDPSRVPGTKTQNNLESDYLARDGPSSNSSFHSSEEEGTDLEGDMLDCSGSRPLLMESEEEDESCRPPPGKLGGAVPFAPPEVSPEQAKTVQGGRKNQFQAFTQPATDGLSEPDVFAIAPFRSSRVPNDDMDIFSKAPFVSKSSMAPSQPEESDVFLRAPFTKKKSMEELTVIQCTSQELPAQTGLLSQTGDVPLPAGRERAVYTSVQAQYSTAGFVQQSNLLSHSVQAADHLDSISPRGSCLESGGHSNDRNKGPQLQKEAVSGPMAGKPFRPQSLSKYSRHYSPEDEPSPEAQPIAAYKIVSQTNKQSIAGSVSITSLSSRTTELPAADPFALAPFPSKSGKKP

As for `CC(=O)c1cccc(NC(=O)NC2CCN(c3ccnc(Nc4ccc(F)cc4)n3)C2)c1` (stereo not drawn) [GSK1379710A], the potency estimated from few doses was 658 nM with CAMK2B, 1220 nM with CDC42BPG and 2000 nM in the assay with TGFBR2.
In the case of `COc1cc(N2CCN(C(C)C)CC2)ccc1Nc1nc(Nc2ccc(F)cc2C(N)=O)c2cc[nH]c2n1` [GSK1220512A], the potency estimated from few doses in the assay with CAMKK2 was 2210 nM; in the assay with CLK1, 361 nM; with CLK4, 213 nM; with CSNK1D it was 2140 nM; in the assay on EIF2AK1 it was 1180 nM; with FER, 587 nM. Moreover, the potency estimated from few doses was 38 nM in the assay with GAK; 1110 nM in the assay on IGF1R; 691 nM in the assay on INSR; 59.2 nM with MAPK10; 64.7 nM in the assay with MAPK8; 172 nM with MAPK9. For the same compound, the potency estimated from few doses with NUAK1 was 1380 nM; in the assay with PRKD2 it was 1130 nM; in the assay on PRKD3, 1930 nM; in the assay on PTK2B it was 108 nM; in the assay with PTK2 it was 354 nM; with Q6ZSR9 it was 2040 nM. Also, the values for the potency estimated from few doses in the assay with RPS6KA1, with TNK1 and with TTK were 1910 nM, 44.9 nM and 104 nM, respectively.
